From PubChem BioAssay (Tox21) come the findings set out here.

Values joined by “and” are separate entries in the source; they are usually repeats but may differ in a detail not shown here. Equal values may be shown once. Records with an inconclusive call do not appear. Entries that show only a call come without a potency. More than one record can exist for a structure, and the calls need not agree. Active and inactive are the calls of the source. The call rests on the fitted dose curve; in most records, active means well fitted cell-killing curve with a large enough effect in the repeat runs; inconclusive means weak or mixed curves; inactive means flat fitted curve, though single readings scatter.
Potency means the concentration at half of the fitted maximal effect.

This experiment in a line: qHTS RealTime-Glo MT Cell Viability Assay in HepG2 cells - 32 hour (AID 1224877). Further: nearly all actives have a fitted effect of over 55% in size. The note with it: RealTime-Glo luminescence; series mostly up to 76.8 µM. The source says:
U.S. Tox21 Program National Center for Advancing Translational Sciences [NCATS] NIH Chemical Genomics Center [NCGC] U.S. Environmental Protection Agency [EPA] National Institutes of Environmental Health Sciences [NIEHS] National Toxicology Program [NTP] U.S. Food and Drug Administration [FDA] Tox21 Assay Overview: Measure of cell viability is critical in the cell-base assay. Analysis of cell viability is necessary for the characterization of cell responses to cytotoxic drugs and environmental stress. A RealTime-Glo MT Cell Viability Assay to monitor cell viability in real time of continues cell culture during 40 hours of compound treatment was used to screen Tox21 10K library compounds in HepG2 cells. The RealTime-Glo MT Cell Viability Assay is a nonlytic, homogeneous, bioluminescent method to measure cell viability in real time using a simple, plate-based method. The assay involves adding NanoLuc luciferase and a cell-permeant prosubstrate to cells in culture. Viable cells reduce the proprietary prosubstrate to generate a substrate for NanoLuc luciferase. This substrate diffuses from cells into the surrounding culture medium, where it is rapidly used by the NanoLuc Enzyme to produce a luminescent signal. The signal correlates with the number of viable cells, making the assay well suited for cytotoxicity studies.
Tox21 Assay Protocol Summary: The mixture of HepG2 cell suspension and reagents were dispensed at 600cells/6 ul/well in 1536-well tissue culture treated black solid bottom plates using a Multidrop dispenser. After the assay plates were incubated at a 37 C/5% CO2 incubator for 5 hours, 23 nL of compounds dissolved in DMSO, positive and negative controls was transferred to the assay plate by a pintool work station. The plates were incubated at 37 C for 40 hours. The luminescence intensity were measured at 0h, 8h, 16h, 24h, 32h and 40h time points using ViewLux plate reader during compound treatment.
For `Cc1cn([C@H]2C=C[C@@H](CO)O2)c(=O)[nH]c1=O`, the Potency entry was “inactive”.

Consider `O=C1NC(=O)C(c2ccccc2)(c2ccccc2)N1`, for which the Potency result was “inactive”.

In the case of `O=c1[nH]cnc2c1ncn2[C@H]1CC[C@@H](CO)O1`, the Potency result is “inactive”.

As to `OC[C@H]1O[C@H](O[C@]2(CCl)O[C@H](CCl)[C@@H](O)[C@@H]2O)[C@H](O)[C@@H](O)[C@H]1Cl`, the Potency result was “inactive”.

As for `CC(=O)C(=O)O`, the Potency result is “inactive”.

Consider `CN1CCC[C@H]1c1cccnc1`, for which the Potency entry is “inactive”.

As for `O=C1O[C@H]([C@@H](O)CO)C(O)=C1O`, the Potency entry was “inactive”.

For the compound `O=C1NS(=O)(=O)c2ccccc21`, the Potency result was “inactive”.

For `CN(C)CCOC(C)(c1ccccc1)c1ccccn1` (stereo not given), the Potency result was “inactive”.

As to `Cc1ncc([N+](=O)[O-])n1C`, the Potency result was “inactive”.

As to `CN[C@H]1CC[C@@H](c2ccc(Cl)c(Cl)c2)c2ccccc21`, the Potency was 23.9 µM (active).

Turning to `NS(=O)(=O)O`, the Potency entry was “inactive”.

On to `O=S1(=O)OC(c2ccc(O)cc2)(c2ccc(O)cc2)c2ccccc21`, for which the Potency was 49 µM (active) and inactive.

With `CCCCCCCCCCCC[N+](C)(C)Cc1ccccc1`, the Potency was 9.58 µM (active) and 18.9 µM (active) and 6.74 µM (active).

As to `Nc1c2c(nc3ccccc13)CCCC2`, the Potency entry is “inactive”.

As to `CC(C)C(=O)Nc1ccc([N+](=O)[O-])c(C(F)(F)F)c1`, the Potency result was “inactive”.

As to `C[C@](N)(Cc1ccc(O)c(O)c1)C(=O)O`, the Potency entry is “inactive”.

As to `C=C1CC[C@H](O)C/C1=C\C=C1/CCC[C@]2(C)[C@@H]([C@H](C)CCCC(C)C)CC[C@@H]12`, the Potency result was “inactive”.

Consider `COc1ccc2c(c1)c(CC(=O)O)c(C)n2C(=O)c1ccc(Cl)cc1`, for which the Potency entry is “inactive”.

In the case of `Cc1cccc(C)c1`, the Potency result is “inactive”.

Take `C/C=C/C=C/C(=O)O`: the Potency entry is “inactive”.

With `NC(CO)(CO)CO`, the Potency entry is “inactive”.

Regarding `CCCc1cc(=O)[nH]c(=S)[nH]1`, the Potency entry is “inactive”.

For the compound `CN(C)C(=S)SC(=S)N(C)C`, the Potency was 1.55 µM (active) and 3.38 µM (active).

In the case of `O=CC(=O)c1ccccc1`, the Potency entry is “inactive”.

Turning to `CCCCCCCCCCCCCCCC[N+](C)(C)Cc1ccccc1`, the Potency was 16 µM (active) and 14 µM (active) and 9.52 µM (active).

On to `CN(C)CCOC(c1ccccc1)c1ccccc1`, for which the Potency entry is “inactive”.

On to `CN1CCc2cccc3c2[C@H]1Cc1ccc(O)c(O)c1-3`, for which the Potency was 49.5 µM (active) and 16.3 µM (active).

`CCCCNC(=O)NS(=O)(=O)c1ccc(C)cc1`: the Potency result is “inactive”.

In the case of `CCc1nc(N)nc(N)c1-c1ccc(Cl)cc1`, the Potency result was “inactive”.

In the case of `O=c1[nH]cc(F)c(=O)[nH]1`, the Potency entry is “inactive”.

For `CN(C)C(=O)Nc1ccc(Cl)c(Cl)c1`, the Potency result is “inactive”.

On to `CS(=O)(=O)OCCCCOS(C)(=O)=O`, for which the Potency result is “inactive”.

With `Cn1c(=O)c2c(ncn2C)n(C)c1=O`, the Potency result was “inactive”.

In the case of `NC1CCCCC1`, the Potency result was “inactive”.

As to `Nc1c(N=Nc2ccc(-c3ccc(N=Nc4cc(S(=O)(=O)O)c5ccccc5c4N)cc3)cc2)cc(S(=O)(=O)O)c2ccccc12`, the Potency is 48.9 µM (active).

With `CCCCOC(=O)c1ccc(O)cc1`, the Potency entry is “inactive”.

With `CC(=O)CCC(=O)O`, the Potency result is “inactive”.

Consider `CN(N=O)C(=O)N[C@@H]1[C@@H](O)[C@H](O)[C@@H](CO)O[C@@H]1O`, for which the Potency entry was “inactive”.

As for `CC(=O)Nc1c(I)c(NC(C)=O)c(I)c(C(=O)O)c1I`, the Potency entry is “inactive”.
